Experimental data from PubChem BioAssay (NCATS).
Results filed as inconclusive are left out. Active and inactive are the calls of the source. Calls follow the shape of the dose curve; as a rule, active = well fitted cell-killing curve with a large enough effect; inconclusive = small, poorly fitted or top-dose-only effect; inactive = flat fitted curve, though single readings scatter.

test: Identifying Small Molecule Inhibitors of Pancreatic Cancer Stem Cells (SN12C, Adherent) (AID 1259358); details: viability/growth inhibition; series mostly up to 46.1 µM;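 also: cell survival measured after 48 h of compound exposure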
Source text: Progenitor-like cancer cells, often referred to as cancer stem cells (CSC), are believed to be the drivers of therapeutic resistance and rapid recurrence. CSCs are postulated to reside in specific niches characterized by low oxygen tension, limited nutrient supply, and high redox load. Selectively targeting CSC, alone or in combination with cytotoxic agents, as a means to produce durable remissions is an appealing concept. Modeling these cells in in vitro setting is an important step in finding new therapies and/or targets. Multiple reports highlight that forcing cells in culture into 3-dimensionaly architectures (spheroids) re-establishes key progenitor-like transcriptional signatures. Pancreatic cancer is among the diseases with the most dismal outlook which is driven, largely, by recurance following front-line therapies. […] In hopes of deriving new insight into the targeting of these pancreatic CSCs we examined three established pancreatic cancer cell lines in cytotoxicity assays versus a collection of approved and investigational drugs. Importantly, we screened these lines as traditional monolayer (2D) and spheroid (3D) formats to gain an appreciation of agents with differential activity.
Multicellular tumor spheroids from Panc1, MiaPaCa-2, and the primary low-passage tissue culture line SB.06 were seeded in stem cell media (SCM) in nonadherent 6-well plates coated with hydrogel (Corning Life Sciences, Chelmsford, Mass) and pancreatic spheres generated for 14 days before screening. Cells were seeded into 1536-well solid-bottom white tissue culture treated Greiner Bio One Plates (789173-F) using a MultiDrop Combi (Thermofisher Scientific) dispenser and a small sterile cassette. One column was media alone to be used as a :"no cells" control. The plates were then covered with sterilized stainless steel gasketed lids from Kalypsys. After allowing cells to attach for 4 hours, 23 nL of test compound or control (negative control DMSO and positive control 9.2 uM Bortezomib-final) were added from a 1536-well polypropylene compound source plate to each well using a 1536 head pin tool from Kalypsys. Cells were then incubated for 48 hours at 37C, 95% relative humidity and 5% CO2. After 48 hours, plates were removed from the incubator and 3 uL of CellTiter-Glo (Promega) was added using an Aurora Flying Reagent Dispenser Bioraptor. Plates were incubated at room temperature for 10 minutes prior to reading the luminescence on the Viewlux (PerkinElmer). The relative luciferase units are used to calculate the percent activity using the activity of DMSO in the cells and no cells columns for normalization of no inhibition and full inhibition respectively.
Potency is read from the fitted curve at half-maximal effect.

Question: For CC(C)C[C@H](NC(=O)CNC(=O)c1cc(Cl)ccc1Cl)B(O)O, which Potency is on record?
Answer: 0.132 µM (active)

Question: Which Potency does the source give for COc1ccc(OC)c(-c2nnc3ccc(-c4ccc(OC)c(O[C@@H]5CCOC5)c4)nn23)c1 here?
Answer: 20.9 µM (active)

Question: Which Potency does the source give for CS(=O)(=O)N1CCN(Cc2cc3nc(-c4cccc5[nH]ncc45)nc(N4CCOCC4)c3s2)CC1 here?
Answer: 0.296 µM (active)

Question: Which Potency does the source give for Cc1cn2c(-c3cn[nH]c3)cnc2c(Nc2ccc(C(=O)N3CCNCC3)cc2F)n1 here?
Answer: 20.9 µM (active)

Question: For CC(C)(C)c1cc(NC(=O)Nc2ccc(-c3cn4c(n3)sc3cc(OCCN5CCOCC5)ccc34)cc2)no1, which Potency is on record?
Answer: inactive

Question: Which Potency does the source give for O=C(c1ccc(Nc2nccc(-c3cc4ccccc4s3)n2)cc1)N1CCC(N2CCCC2)CC1 here?
Answer: 26.4 µM (active)

Question: Which Potency does the source give for CC(C)=CCCC(C)=CCCC(C)=CCSc1ccccc1C(=O)O here?
Answer: inactive

Question: With Fc1cc(-c2cccc3ncc(-c4cnn(C5CCNCC5)c4)nc23)cc(F)c1CN1CCOCC1 as the compound, how does the Potency read?
Answer: 23.5 µM (active)

Question: Which Potency does the source give for CC(=O)SC[C@@H](C)C(=O)N1CCC[C@H]1C(=O)N[C@@H](Cc1ccccc1)C(=O)O here?
Answer: inactive

Question: For CCCCCN(CCC12CC3CC(CC(C3)C1)C2)C(=O)NCCCc1ccncc1, which Potency is on record?
Answer: inactive

Question: With CC1=C(CO)C(=O)O[C@@H]([C@@H](C)[C@H]2CC[C@H]3[C@@H]4C[C@H]5O[C@]56[C@@H](O)C=CC(=O)[C@]6(C)[C@@H]4CC[C@]23C)C1 as the compound, how does the Potency read?
Answer: 5.26 µM (active)

Question: For Cc1[nH]nc2ccc(-c3cncc(OC[C@@H](N)Cc4ccccc4)c3)cc12, which Potency is on record?
Answer: 7.43 µM (active)

Question: With C=CC(=O)Nc1cc2c(Nc3ccc(F)c(Cl)c3)ncnc2cc1C#CC(C)(C)N1CCN(C)CC1 as the compound, how does the Potency read?
Answer: 13.2 µM (active)

Question: Which Potency does the source give for O=C(C=Cc1c(C(=O)O)[nH]c2cc(Cl)cc(Cl)c12)Nc1ccccc1 here?
Answer: inactive

Question: With O=C(NCCS(=O)(=O)c1ccc(C(F)(F)F)cn1)c1ccc(Cl)cc1 as the compound, how does the Potency read?
Answer: inactive

Question: With CC(C)[C@H](C(=O)Nc1ccc(C(=O)NO)cc1)c1ccccc1 as the compound, how does the Potency read?
Answer: 3.72 µM (active)

Question: With C[C@]1(CO)CN(c2cc(C(=O)Nc3ccc4c(c3)-c3c(c(C(N)=O)nn3-c3ccc(F)cc3)CC4)c(Cl)cn2)C[C@@]1(C)CO as the compound, how does the Potency read?
Answer: 16.6 µM (active)

Question: For Cn1c(=O)n(-c2ccc(C(C)(C)C#N)cc2)c2c3cc(-c4cnc5ccccc5c4)ccc3ncc21, which Potency is on record?
Answer: 0.0743 µM (active)

Question: For C1Cc2[nH]nc(-c3nn[nH]n3)c2C1, which Potency is on record?
Answer: inactive

Question: Which Potency does the source give for NC(=O)c1c(OCc2c(F)cc(Br)cc2F)nsc1NC(=O)NCCCCN1CCCC1 here?
Answer: 5.26 µM (active)

Question: For Nc1ccc(C(=O)c2cc3c(ccc4ccccc43)[nH]2)cc1, which Potency is on record?
Answer: inactive

Question: With C=CC(=O)Nc1cc2c(Nc3ccc(F)c(Cl)c3)ncnc2cc1OCCCN1CCOCC1 as the compound, how does the Potency read?
Answer: 23.5 µM (active)

Question: With COC(=O)[C@]12CCC(C)(C)C[C@@H]1[C@@H]1C(=O)C=C3[C@@]4(C)C=C(C#N)C(=O)C(C)(C)[C@@H]4CC[C@@]3(C)[C@]1(C)CC2 as the compound, how does the Potency read?
Answer: 2.64 µM (active)

Question: With COc1ccc2c(c1)CC[C@@H](CN(C)CC(=O)O)[C@H]2c1ccccc1 as the compound, how does the Potency read?
Answer: inactive

Question: Which Potency does the source give for Cc1cn(-c2cc(NC(=O)c3ccc(C)c(Nc4nccc(-c5cccnc5)n4)c3)cc(C(F)(F)F)c2)cn1 here?
Answer: inactive

Question: For Cc1cnc(-c2cnc(NCCNc3ccc(C#N)cn3)nc2-c2ccc(Cl)cc2Cl)[nH]1, which Potency is on record?
Answer: inactive

Question: Which Potency does the source give for NC(=O)Nc1cc(-c2cccc(F)c2)sc1C(=O)N[C@H]1CCCNC1 here?
Answer: 8.33 µM (active)

Question: For CC(C)(C)OC(=O)Nc1ccc(-c2cc(C(=O)NCCCCCCC(=O)NO)no2)cc1, which Potency is on record?
Answer: 26.4 µM (active)

Question: Which Potency does the source give for Cc1cc(Nc2cc(N3CCN(C)CC3)nc(Sc3ccc(NC(=O)C4CC4)cc3)n2)n[nH]1 here?
Answer: 20.9 µM (active)

Question: For Cc1ccc(C(N)=O)cc1Nc1nccc(-c2cn(C(C)C)c3cnccc23)n1, which Potency is on record?
Answer: inactive

Question: With COc1cc2ncnc(Nc3ccc(F)c(Cl)c3)c2cc1NC(=O)C=CCN1CCCCC1 as the compound, how does the Potency read?
Answer: 20.9 µM (active)

Question: For COc1ccc(C=Cc2cc(OC)c(OC)c(OC)c2)cc1O, which Potency is on record?
Answer: 0.0026 µM (active)

Question: For CCCCN1CCC(CNC(=O)c2c3n(c4ccccc24)CCCO3)CC1, which Potency is on record?
Answer: inactive

Question: Which Potency does the source give for N#Cc1c(O)c2c(-c3ccc(-c4ccccc4O)cc3)csc2[nH]c1=O here?
Answer: inactive

Question: For CC(C)c1ccccc1Cc1cc(C(=O)Nc2ccc(S(=O)(=O)c3ccccc3C(C)(C)C)cc2)c(O)c(O)c1O, which Potency is on record?
Answer: inactive

Question: With CC(=O)OCC(=O)[C@@]1(O)[C@H](C)C[C@H]2[C@@H]3C=C(C)C4=Cc5c(cnn5-c5ccccc5)C[C@]4(C)[C@@H]3[C@@H](O)C[C@@]21C as the compound, how does the Potency read?
Answer: inactive

Question: With C#Cc1cccc(Nc2ncnc3cc(OC)c(OCCCCCCC(=O)NO)cc23)c1 as the compound, how does the Potency read?
Answer: 14.8 µM (active)

Question: Which Potency does the source give for c1ccc2c(CCNc3ccc(Nc4ccncc4)cc3)c[nH]c2c1 here?
Answer: 18.7 µM (active)

Question: With CC1(C)OC2=C(C(=O)c3ccccc3C2=O)[C@H](NCc2ccccc2)[C@H]1O as the compound, how does the Potency read?
Answer: 26.4 µM (active)

Question: Which Potency does the source give for CCCCc1nc2cc(C=CC(=O)NO)ccc2n1CCN(CC)CC here?
Answer: 2.96 µM (active)
